One assay has as its target Albumin (Bos taurus) (UniProt P02769). Briefly: bovine serum albumin binders on microarray, profiling panel, artefact control for SMM control protein annotation, biochemical, small-molecule microarray, Alexa647 label, 635/667 nm fluorescence (AID 1118).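 Further: score merges 667 nm emission intensity and signal-to-noise per printed compound spot.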 The settings on record: BSA-A647 binding, fluorescence 635 nm, higher = more signal.
A short description of assay [1]: small-molecule microarray binders of probe aXIP, primary screen, biochemical, NeuroSMM set, 635/667 nm fluorescence (AID 1119).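 Further: probe is the protein aXip251-270 applied at 1 µg/mL to compound-printed slides; binding of probe to printed compounds measured as 667 nm fluorescence plus signal to noise.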 The settings on record: higher = more signal, called active from +8 up or from −8 down.
Assay [2] in a line: small-molecule binders of probe aNOTCH3, primary screen, biochemical, small-molecule microarray, 635/667 nm fluorescence (AID 1120).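 Further: probe is a biotin-tagged antibody raised against NOTCH3 rather than NOTCH3 protein; score merges spot fluorescence near 667 nm with spot signal to noise.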 The settings on record: higher = more signal.
A short description of assay [3]: small-molecule binders of probe aNOTCH2, primary screen, biochemical, small-molecule microarray, 635/667 nm fluorescence (AID 1121).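 Further: score merges feature fluorescence read at 667 nm with its signal to noise.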 The following applies: higher = more signal.
Assay [4] deals with Carbonic anhydrase 2 (Homo sapiens) (UniProt P00918). In words: CAII small-molecule binders, profiling panel, biochemical, small-molecule microarray, Alexa647-labelled CAII (AID 1122). The following applies: CAII-A647 binding fluorescence, higher = more signal.
Assay [5] can be described thus: COS7 lysate on small-molecule microarray, probe aHis, 635 nm (AID 1123).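 Further: z-score combines 667nm fluorescence intensity with signal-to-noise per printed compound spot.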 The following applies: COS7 cell lysate, fluorescence, higher = more signal.
The nature of assay [6]: compound binding in COS7 lysate, probe aLAP1, primary screen, cell lysate, small-molecule microarray (AID 1124).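 Further: lysate comes from COS7 cells expressing LAP1 and is applied at 0.3 µg/mL; score merges spot fluorescence near 667 nm with signal-to-noise over triplicate slides.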 The following applies: probe aLAP1, fluorescence, higher = more signal.
In a further assay the test system is Sam68 (KHDRBS1). Briefly: Sam68 small-molecule binders, primary screen, biochemical, small-molecule microarray, 635 nm fluorescence (AID 1125).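 Further: score merges 667 nm channel intensity with signal to noise over triplicate slides.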 The following applies: small-molecule microarray binding, higher = more signal.
The test system of assay [7] is Chordin-like protein 2 (CHRDL2). Briefly: CHRDL2 small-molecule binders, primary screen, biochemical, small-molecule microarray, 635 nm fluorescence (AID 1126).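 Further: printed compound slides probed with Chrdl2 protein at 4 µg/mL for 1 h at 4 C; score merges 667 nm emission intensity with signal to noise over three replicate slides.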 The following applies: small-molecule microarray binding, fluorescence 635 nm; higher = more signal.
The target in assay [8] is Concanavalin-A (Canavalia ensiformis) (UniProt P02866). Briefly: ConA small-molecule binders, primary screen, artefact control for SMM control protein annotation, biochemical, small-molecule microarray, Alexa647 label, 635 nm (AID 1127).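 Further: z combines 667 nm emission intensity with signal-to-noise across three replicate slides.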 The following applies: ConA-A647 binding fluorescence, higher = more signal.
Sequence of Concanavalin-A (Canavalia ensiformis) (P02866 whole entry, looked up): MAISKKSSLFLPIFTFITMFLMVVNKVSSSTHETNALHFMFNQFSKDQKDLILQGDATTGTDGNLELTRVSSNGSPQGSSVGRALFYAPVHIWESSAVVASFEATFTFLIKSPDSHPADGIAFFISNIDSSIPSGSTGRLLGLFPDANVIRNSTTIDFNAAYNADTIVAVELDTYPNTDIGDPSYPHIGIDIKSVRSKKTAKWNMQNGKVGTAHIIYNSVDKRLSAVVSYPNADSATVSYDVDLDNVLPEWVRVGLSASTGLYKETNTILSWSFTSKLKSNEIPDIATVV

Active and inactive are the calls of the source.

Sequence of Albumin (Bos taurus) (P02769 whole entry, looked up): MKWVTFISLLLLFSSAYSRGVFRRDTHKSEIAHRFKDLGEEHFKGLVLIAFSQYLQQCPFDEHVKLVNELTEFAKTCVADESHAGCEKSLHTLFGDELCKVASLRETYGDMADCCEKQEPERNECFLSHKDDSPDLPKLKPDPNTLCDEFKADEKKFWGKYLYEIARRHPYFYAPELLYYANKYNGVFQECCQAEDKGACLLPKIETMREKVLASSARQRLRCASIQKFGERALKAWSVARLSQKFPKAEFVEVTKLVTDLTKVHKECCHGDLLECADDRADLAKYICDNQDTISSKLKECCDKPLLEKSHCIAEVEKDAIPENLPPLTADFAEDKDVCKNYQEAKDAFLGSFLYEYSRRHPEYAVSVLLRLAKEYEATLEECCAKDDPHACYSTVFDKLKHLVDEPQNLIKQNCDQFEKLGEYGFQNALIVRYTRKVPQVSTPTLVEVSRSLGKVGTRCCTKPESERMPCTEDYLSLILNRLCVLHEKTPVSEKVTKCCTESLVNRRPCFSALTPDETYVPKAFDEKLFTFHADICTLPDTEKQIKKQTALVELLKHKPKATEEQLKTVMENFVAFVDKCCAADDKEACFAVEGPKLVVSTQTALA

Regarding `COC(=O)[C@H](C)NC(=O)CCC1CC(OC(=O)NCc2ccc3c(c2)OCO3)CC2(CCCC(COC(=O)NCC3CCCCC3)O2)O1` (stereo not given in full), the composite z-score with Albumin (Bos taurus) was 0.569; in [2], -0.0111; in assay [3], -0.0947; in assay [4], 0.234; in assay [5], 1.19; in assay [6] it was -0.111. Moreover, the composite z-score worked out at 1.29 with Sam68 (KHDRBS1), 0.435 in assay [7] and 1.05 in assay [8]. Also, in assay [1], the composite Z-score is -0.0882 (inactive).
Turning to `CC(C)CON=C1C[C@@H](O)[C@@H](O)[C@@H]2[C@@H]3C(=O)N(c4cccc(Oc5ccccc5)c4)C(=O)[C@@H]3CC[C@@H]12`, the composite z-score is 0.621 with Albumin (Bos taurus); -0.0377 in assay [2]; -0.121 in assay [3]; 0.418 in assay [4]; 1.04 in [5]; 0.118 in assay [6]. Moreover, the composite z-score was determined as 1.17 in the assay with Sam68 (KHDRBS1), 0.232 in [7] and 1.13 in [8]. The composite Z-score in assay [1] was 0.0388 (inactive).
For `C=CC1=C[C@H](O)[C@@H]2O[C@@H]2C12OCCCO2`, the composite z-score with Albumin (Bos taurus) is -0.728; in assay [2], -0.131; in assay [3], -0.0878; in assay [4] it was 0.0206; in assay [5], -0.281; in assay [6], -0.115. For the same compound, the composite z-score in the assay on Sam68 (KHDRBS1) came to 0.372; in assay [7], 0.202; in assay [8] it was 0.337. Besides, in [1], the composite Z-score is -0.174 (inactive).
`CO[C@@H]1COC(=O)[C@@H]2CCCN2C(=O)[C@@H](C)COC(=O)CC=C[C@H]1C`: the composite z-score is 0.0417 with Albumin (Bos taurus); -0.0362 in [2]; -0.14 in assay [3]; 0.299 in assay [4]; 0.148 in assay [5]; 0.0496 in assay [6]. Besides, the values for the composite z-score (in the assay with Sam68 (KHDRBS1); in assay [7]; in [8]) were 1.2, 0.695 and 0.325, respectively. In addition, the composite Z-score in assay [1] is -0.235 (inactive).
Consider `CO[C@@H]1COC(=O)[C@@H](C)NC(=O)CC=C[C@@H](C)[C@H](NS(=O)(=O)c2ccc(C)cc2)COC(=O)[C@H](C)NC(=O)CC=C[C@H]1C`, for which the composite z-score in the assay with Albumin (Bos taurus) was -1.05; in [2] it was -0.0647; in [3], -0.184; in assay [4], -0.333; in assay [5], -0.634; in assay [6] it was -0.192. In addition, the composite z-score in the assay on Sam68 (KHDRBS1) is 0.643; in assay [7] it was 1.16; in assay [8], -1.05. Further, in assay [1], the composite Z-score is 1.05 (inactive).
On to `CC(CCN1CCCc2nc(C)c(C)cc21)=NOC(C)CN1CCCCc2nc(C)c(C)cc21` (stereo not given), for which the composite z-score is -0.0931 with Albumin (Bos taurus); 0.539 in assay [2]; 0.101 in [3]; 0.618 in [4]; 0.84 in assay [5]; 0.247 in assay [6]. Also, the values for the composite z-score (with Sam68 (KHDRBS1); in assay [7]; in assay [8]) were 1.3, 1.06 and 1.01, respectively. Further, the composite Z-score in [1] is 1.62 (inactive).
Regarding `C[C@@H]1CC[C@H]2C(=O)O[C@@H](Cc3ccccc3)CN2[C@H]1c1ccc(Br)cc1`, the composite z-score with Albumin (Bos taurus) is 0.126; in [2], -0.0997; in assay [3], -0.106; in assay [4], 0.512; in [5], 0.871; in assay [6], 0.912. Besides, the composite z-score in the assay on Sam68 (KHDRBS1) is 1.06; in [7] it was 0.227; in [8] it was 0.266. The composite Z-score in [1] is -0.358 (inactive).
On to `CCOC(=O)NN=C1C[C@@H](O)[C@@H](O)[C@@H]2[C@@H]3C(=O)N(Cc4ccccc4)C(=O)[C@@H]3CC[C@H]12`, for which the composite z-score with Albumin (Bos taurus) is -0.182; in assay [2], -0.183; in [3] it was -0.174; in [4], 0.542; in assay [5] it was 0.307; in assay [6] it was -0.4. The composite z-score is -0.0882 in the assay with Sam68 (KHDRBS1), 0.194 in assay [7] and 1.12 in assay [8]. For the same compound, the composite Z-score in assay [1] was -0.374 (inactive).
In the case of `CCOC(=O)CCN1C(=O)[C@H]2[C@H]3[C@H](O)[C@H](O)CC(=NNC(=O)OCc4ccccc4)[C@@H]3CC[C@H]2C1=O`, the composite z-score with Albumin (Bos taurus) was 0.576; in assay [2], -0.0864; in assay [3] it was -0.117; in [4] it was 0.21; in assay [5], -0.0034; in [6], 0.32. In addition, the composite z-score was 1.19 in the assay with Sam68 (KHDRBS1), 0.393 in assay [7] and 1 in [8]. For the same compound, in [1], the composite Z-score was 0.406 (inactive).
As to `C[C@H]1CC[C@H]2C(=O)O[C@H](COc3ccc(C(C)(C)C)cc3)CN2[C@@H]1c1ccc(Br)cc1`, the composite z-score is 0.513 with Albumin (Bos taurus); -0.0435 in assay [2]; -0.123 in [3]; -0.232 in assay [4]; 0.263 in assay [5]; 0.253 in assay [6]. Moreover, the composite z-score in the assay with Sam68 (KHDRBS1) is 0.421; in [7], -0.0816; in assay [8], 1.09. Also, the composite Z-score in [1] is 1.48 (inactive).
Take `COc1ccc(O[C@H]2C=C[C@@H](c3ccccc3)O[C@@H]2CON=C2[C@H]3CCn4c(=O)n(-c5ccccc5)c(=O)n4[C@H]3[C@H](O)[C@@H]3O[C@H]23)cc1`: the composite z-score in the assay with Albumin (Bos taurus) is 0.67; in assay [2] it was -0.0282; in assay [3], -0.132; in [4], 0.405; in assay [5], 0.455; in assay [6] it was 0.244. For the same compound, the composite z-score with Sam68 (KHDRBS1) was 1.18; in [7], 0.276; in [8] it was 0.817. Moreover, in assay [1], the composite Z-score is 0.125 (inactive).
Take `O=C1C[C@@H](O)[C@@H](O)[C@@H]2[C@@H]3C(=O)N(c4cccc(Oc5ccccc5)c4)C(=O)[C@@H]3CC[C@H]12`: the composite z-score with Albumin (Bos taurus) was 0.332; in assay [2], -0.085; in assay [3], -0.137; in [4], -0.0963; in assay [5] it was 0.104; in assay [6] it was 0.183. Further, the composite z-score in the assay on Sam68 (KHDRBS1) stood at 0.21; in [7], 0.455; in assay [8], 0.505. Further, the composite Z-score in assay [1] was 0.454 (inactive).
With `C=Cc1ccc([C@H]2N[C@H](C(=O)O)CC[C@@H]2C)cc1`, the composite z-score with Albumin (Bos taurus) was 0.108; in assay [2] it was -0.178; in assay [3], -0.155; in [4], 0.275; in assay [5] it was -0.344; in assay [6], 0.723. The composite z-score in the assay on Sam68 (KHDRBS1) was -1.6; in assay [7], 0.65; in assay [8], -0.437. Further, the composite Z-score in assay [1] is -0.602 (inactive).
For the compound `COC(=O)C=CCCc1coc(C=CCNC(=O)OC)n1`, the composite z-score with Albumin (Bos taurus) is 0.266; in assay [2] it was 0.482; in assay [3], 0.16; in [4] it was 0.492; in assay [5] it was 0.32; in [6] it was 0.146. Also, the composite z-score was 0.654 with Sam68 (KHDRBS1), 1.34 in [7] and -0.0726 in [8]. The composite Z-score in assay [1] was 0.103 (inactive).
Consider `O=C1[C@H]2[C@H]3[C@H](O)[C@H](O)CC(=NOC[C@@H](O)COCc4ccco4)[C@H]3CC[C@H]2C(=O)N1C[C@@H]1CCCO1`, for which the composite z-score with Albumin (Bos taurus) was -0.483; in assay [2], -0.0976; in [3], -0.208; in assay [4] it was -0.237; in assay [5], -0.736; in [6], -0.353. Moreover, the composite z-score is 0.293 in the assay on Sam68 (KHDRBS1), 1.38 in assay [7] and -0.294 in assay [8]. In assay [1], the composite Z-score was 0.382 (inactive).
Turning to `COc1cccc([C@H]2Oc3ccc(OC)cc3C(=NO[C@@H]3O[C@H](COC(C)=O)[C@@H](OC(C)=O)[C@H](OC(C)=O)[C@H]3OC(C)=O)[C@@H]2O)c1`, the composite z-score with Albumin (Bos taurus) was 0.0351; in assay [2], -0.0598; in assay [3], -0.141; in [4], -0.403; in assay [5], 0.1; in assay [6], 0.474. The results for the composite z-score (in the assay on Sam68 (KHDRBS1); in [7]; in assay [8]) were 0.153, -0.0174 and -0.143, respectively. In [1], the composite Z-score was 1.25 (inactive).
As to `COc1ccc(C#C[C@@H]2C=C[C@H](OC(C)=O)[C@@H](COC(C)=O)O2)cc1`, the composite z-score in the assay with Albumin (Bos taurus) is 0.18; in assay [2], -0.0077; in [3] it was -0.153; in assay [4] it was 0.61; in assay [5], 0.759; in assay [6], -0.019. Besides, the composite z-score amounted to 0.112 in the assay with Sam68 (KHDRBS1), 0.867 in [7] and 0.536 in assay [8]. Moreover, in assay [1], the composite Z-score is -0.153 (inactive).

Source of the values: PubChem BioAssay.
